# Screens: PubChem BioAssay, National Center for Advancing Translational Sciences (NCATS)
# Shiga toxin inh – A qHTS for Small Molecule Inhibitors of Shiga Toxin | inhibition, % at 38.7 µM | Vero cells, Shiga toxin protein synthesis inhibition reporter | hit rate 9.2% among 290,000; in the data active = inhibition mostly above about 28%, no sharp cut-off; inactive = mostly below about 43%; note: 0% is about no effect
# HCMV antiviral – qHTS Assay for inhibitors of the human cytomegalovirus (HCMV); HFF cells, HCMV-luciferase reporter, 72 h; hits give low values; activity change, negative = inhibition, % at 57.5 µM; hit rate 4.5% among 410,000; AID 1259415, 2018; in the data active = activity change below about -60%; inconclusive = no clear call, values can overlap the other calls; inactive = above about -39%; note: % is set by controls: 0 for no effect and ±100 for the full control effect
#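 HFF cells seeded 16 h at 37C, treated with compounds, infected with luciferase-reporter HCMV at MOI 1 PFU/cell; luciferase read at 72 h post infection, normalized to buffer-only and Salinomycin controls.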
# Pf growth 96h – Primary qHTS for delayed death inhibitors of the malarial parasite plastid, 96 hour incubation | Potency, µM (series often up to 28.7 µM), for inactives: top-dose activity change, negative = inhibition, actives largely listed as inhibitors | AID 504834, 2011 | P. falciparum luciferase reporter growth, 96 h | hit rate 6.9% among 320,000; note: potency is the fitted concentration of half-maximal effect; % is set by controls: 0 for no effect and ±100 for the full control effect
#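 Luminescence readout: decreased luciferase signal marks inhibited growth of reporter-expressing P. falciparum in infected red cells (2% hematocrit, 0.05% parasitemia final), exposed to compound two generations (96 h, 37 C, 5% CO2).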
# Pf growth 48h – Primary qHTS for delayed death inhibitors of the malarial parasite plastid, 48 hour incubation | P. falciparum luciferase growth in erythrocytes, 48 h | Potency, µM (top dose mostly 28.7 µM), inactives show top-dose activity change, negative = inhibition, most hits filed as inhibitors | hit rate 5.9% among 310,000 | AID 504832, 2011; note: potency is the fitted concentration of half-maximal effect; % is set by controls: 0 for no effect and ±100 for the full control effect
#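 Growth was read as firefly luciferase luminescence after a 48 h, 37 C, 5% CO2 exposure of compounds to reporter-bearing P. falciparum cultures (0.1% parasitemia, 2% hematocrit final) in Albumax-supplemented RPMI 1640.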
# CHX counter – Cycloheximide Counterscreen for Small Molecule Inhibitors of Shiga Toxin; cell reporter, cycloheximide protein synthesis inhibition counterscreen; max response, %; hit rate 12% among 300,000; AID 2314, 2010; in the data active = max response mostly above about 13%, no sharp cut-off; inactive = mostly below about 14%; note: read at 38.3 µM for the half of the compounds with a filed dose; 0% is about no effect
# An asterisk follows results filed as active; ? = inconclusive; . = not tested or not shown; ! = repeats disagree. Most compounds without a hit are left out; they make up all but 20% or so of the library. Unless noted, calls come from the whole dose curve; as a rule, active = well fitted inhibition curve with a large enough effect; inconclusive = small, poorly fitted or top-dose-only effect, or another doubt; inactive = no such curve, though single readings can be large or run the other way.
SMILES,Shiga toxin inh,HCMV antiviral,Pf growth 96h,Pf growth 48h,CHX counter
COC(=O)[C@H](Cc1c[nH]c2ccccc12)NC(=O)Nc1ccccc1OC,6,-2,-1%,0%,-1
Cc1nn(-c2ccccc2)c2sc(C(=O)OCC(=O)N3CCCCC3)cc12,9,-13,?,4%,1
O=C(COc1ccccc1)Nc1ccccc1C(=O)NCc1ccco1,3,-23,-27%,.,12
CN(C)S(=O)(=O)c1cc(NC(=O)c2ccc(-n3ccnc3)c([N+](=O)[O-])c2)ccc1Cl,19,-71*,?,8.3µM*,-2
Cc1cccc(NC(=O)c2c(C)nc3ccccn23)c1,80*,16,-17%,95%,29*
COc1cccc(OCc2cc(C(=O)N3C[C@H]4C[C@@H](C3)c3cccc(=O)n3C4)no2)c1,52*,152,?,0%,60*
Cc1cccc(OCCOC(=O)Nc2ccccc2)c1,-31,?,-7%,3%,16*
Nc1ccc(-c2cc(N)n(-c3ccccc3)n2)cc1,10,66,.,6.6µM*,8
O=S(=O)(c1ccc2c(c1)OCO2)N1CCN(c2nnnn2-c2ccccc2)CC1,13,?,?,?,36*
O=C(NCC(=O)N1CCN(c2ccccc2)CC1)c1cccs1,21,29,7%,62%,22*
OC(CNCC1(N2CCCCC2)CCCCC1)COc1ccc(Cl)cc1Cl (configuration not stated),-3,-36,?,3.3µM*,-2
COc1nnc(-c2ccc(N3CCCCC3)c(NC(=O)c3ccccc3)c2)c2ccccc12,.,-25,.,.,.
O=C(Cc1n[nH]c(=O)c2ccccc12)OCC(=O)c1ccc(F)cc1,.,16,28%,34%,.
COc1ccc(/C=N/Nc2nnc(Cc3ccc(OC)c(OC)c3)c(=O)[nH]2)cc1OC,19,-26,13%,-20%,1
O=C(COc1ccc(-c2ccccc2)cc1)N/N=C/c1ccccc1Br,-10,8,?,10%,-1
CSCC[C@H](NC(=O)N1CCn2c1nc1ccccc12)C(=O)NCc1ccco1,13,32,20%,5%,-11
COc1ccc(NS(=O)(=O)c2ccc3c(c2)NC(=O)C(C)S3)cc1 (configuration not stated),-6,-12,?,?,27
COc1ccccc1C(=O)Nc1cc2c(cc1C(=O)O)OCCCO2,-7,-12,-3%,6%,-6
COc1ccc(-c2noc([C@@H]3O[C@H](CO)[C@H](O)[C@H](O)[C@H]3O)n2)cc1OC,.,26,.,.,.
Cc1cc2oc(=O)cc(CN(C)Cc3ccccc3)c2cc1C,.,14,.,.,.
COC(=O)c1ccc(C2/C(=C(/O)c3ccc4c(c3)CC(C)O4)C(=O)C(=O)N2Cc2ccncc2)cc1 (configuration not stated),16,-29,?,-16%,-6
CN(C)c1ccc(CNC(=O)CCC(=O)N2Cc3ccccc3Oc3ncccc32)cc1,.,2,.,.,.
CSc1nsc(SCC(=O)Nc2ccccc2)n1,34,-25,24%,46%,40*
O=C(Cc1cccs1)N1CCN(S(=O)(=O)c2ccc(Cl)c(C(F)(F)F)c2)CC1,.,4,?,?,.
C/C=C/C=C/C(=O)Nc1nccs1,8,2,?,86%,17*
SMILES,Shiga toxin inh,HCMV antiviral,Pf growth 96h,Pf growth 48h,CHX counter
Oc1cc(-c2cccnc2)cc2cccnc12,.,-94*,4.1µM*,7.4µM*,.
c1ccc(-c2ccc(-c3nccc4ccccc34)[nH]2)cc1,14,.,484%,81%,29*
CCOC(=O)C1CCCN(C(=O)CCNS(=O)(=O)c2cc(Br)cnc2N)C1 (configuration not stated),-5,-35,97%,-3%,-2
COC(=O)c1sccc1S(=O)(=O)N1CCN(c2ccccc2OC)CC1,.,31,.,.,.
CC(=O)c1cn(CCOc2ccc(F)cc2)c2ccccc12,.,9,?,?,12*
Cc1cccc(NC(=O)CSc2cn(CC(=O)N3CCCCCC3)c3ccccc23)c1,.,24,.,.,.
Cc1cc(C)cc(NC(=O)Cn2c(=O)n(-c3ccc(C)c(C)c3)c(=O)c3oc4ccccc4c32)c1,.,-10,.,.,.
O=C(Cc1ccccc1[N+](=O)[O-])NNC(=O)c1ccncc1,.,-16,-7%,7%,.
Cc1ccc(CN(C(=O)COc2ccc([N+](=O)[O-])cc2)c2ccccn2)cc1,.,1,.,.,.
COc1cc2ccccc2cc1C(=O)Nc1ccc(Cc2ccncc2)cc1,60,14,4.1µM*,.,28
C[C@@H](N)C(=O)O,.,.,19%,17µM*,.
Cc1cc(C)cc(NC(=O)Cn2c(=O)n(-c3cc(C)cc(C)c3)c(=O)c3oc4ccccc4c32)c1,.,-61*,.,.,.
c1ccc2c(c1)Nc1nccnc1S2,128*,17,84%,67%,28*
Cc1ccnc(N2CCCC(C(=O)NCc3cccs3)C2)n1 (configuration not stated),-6,11,9.3µM*,-9%,-1
O=C1N(Cc2cccc(C(F)(F)F)c2)c2ccccc2S(=O)(=O)N1c1cccc(Cl)c1,.,-19,.,.,.
CC(C)[C@H](NC(=O)N1c2ccccc2NC(=O)[C@@H]1C(C)C)C(=O)N1CCC(C(=O)O)CC1,12,40,-1%,14%,8.9*
Cc1nn(C2CCS(=O)(=O)C2)c2nc(C3CC3)cc(C(=O)Nc3cccc(C#N)c3)c12 (configuration not stated),.,0,?,?,.
C/C(=N\N=C(/C)c1cccc(N)c1)c1cccc(N)c1,.,-9,.,.,.
CCCc1cc(C(=O)N2CCC(n3nccc3NC(=O)c3ccc(OC)cc3)CC2)no1,22*,65,20%,-9%,21*
COC(=O)[C@H](Cc1ccccc1)N(Cc1ccccc1)S(=O)(=O)N(Cc1ccccc1)[C@@H](Cc1ccccc1)C(=O)OC,.,-96*,.,.,.
CC(=O)c1cn(CCOc2ccccc2C)c2ccccc12,13,-27,0%,3.3µM*,-2
Clc1nnc(Cl)c2c1ncn2Cc1ccccc1,-5,?,?,?,-1
COc1cccc(Nc2nccc3[nH]c(-c4cccc(F)c4)cc23)c1,.,-21,.,.,.
COc1ccc(-c2cc(C(=O)NC(Cc3cc4ccccc4[nH]3)C(=O)O)c(C)o2)cc1OC (configuration not stated),49*,25,-3%,50%,33*
O=C(Cc1ccc(Br)cc1)NCc1ccccc1,22,-16,?,41%,19*
O=C(Nc1cccc(S(=O)(=O)N2CCCCC2)c1)c1ccc(N2CCCC2=O)cc1,.,-34,?,?,.
NC(=S)N/N=C/c1ccccc1,-13,-36,?,8%,-5
CCSc1nnc(-c2ccc(Cl)cc2Cl)o1,85*,27,-5%,.,57*
CCCCSCCCNC(=O)c1cn(C)c2ccc(S(=O)(=O)N3CCCCCC3)cc2c1=O,.,2,.,.,.
Cc1ccc(/C=C/C(=O)NCCc2ccccc2)o1,77*,35,?,83%,40*
